Tests used:
[1] = molecular target: T1, Aspartate--tRNA(Asp/Asn) ligase (Mycobacterium tuberculosis (strain ATCC 25618 / H37Rv)) (UniProt P9WFW3); assay: Assay for Asp RNA synthetase-1 from Mycobacterium tuberculosis; assay type: functional; set-up: scale not given: direction of the effect not stated beside the values; conditions: 30 µM; further: in the data most compounds retested in dose-response had high values
T1 sequence (whole entry): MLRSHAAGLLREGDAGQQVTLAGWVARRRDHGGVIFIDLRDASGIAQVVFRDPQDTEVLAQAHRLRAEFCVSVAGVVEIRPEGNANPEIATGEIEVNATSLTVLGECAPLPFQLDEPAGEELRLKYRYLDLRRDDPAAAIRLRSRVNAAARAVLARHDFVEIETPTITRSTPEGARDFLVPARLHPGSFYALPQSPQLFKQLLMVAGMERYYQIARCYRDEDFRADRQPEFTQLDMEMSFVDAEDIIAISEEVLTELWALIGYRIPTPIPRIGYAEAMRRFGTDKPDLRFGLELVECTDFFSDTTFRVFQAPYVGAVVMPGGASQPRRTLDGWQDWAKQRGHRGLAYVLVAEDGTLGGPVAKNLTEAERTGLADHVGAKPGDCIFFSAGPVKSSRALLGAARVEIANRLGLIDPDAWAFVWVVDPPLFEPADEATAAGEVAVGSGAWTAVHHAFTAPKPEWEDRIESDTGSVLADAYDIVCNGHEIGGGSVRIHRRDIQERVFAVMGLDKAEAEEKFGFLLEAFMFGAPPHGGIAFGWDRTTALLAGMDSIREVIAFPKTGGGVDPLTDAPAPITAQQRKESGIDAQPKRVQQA

[2] = molecular target: Shiga toxin 2 (Escherichia coli O157:H7) (UniProt P09385+P09386); assay: E. coli 0.157:H7 Shiga Toxin SOP - stx2 screening assay; assay type: functional; set-up: scale not given: direction of the effect not stated beside the values; conditions: 30 µM

Row | SMILES | Percent Effect [1] [%] | Percent Effect [2] [%]
1 | CC(C)NC(=O)[C@@H](NC(=O)N1CCN(c2ccc(Cl)cc2)CC1)C(C)C | -2.11 | -49
2 | COC(=O)c1ccc(N2CCN(CCC(=O)NC(N)=O)C(C)C2)cc1 (stereo not given) | 3.04 | 25.6
3 | CN(C)CC(=O)N1C[C@H]2CCC[C@@]2(COc2ccccn2)C1 | 1.75 | 13.5
4 | CC(=O)NCC(=O)N1Cc2nccn2CC(Cn2cccn2)C1 (stereo not given) | -1.48 | 0.581
5 | O=C(NCC1CC1)C1CN(C(=O)c2cccnc2)CC12CCOCC2 (stereo not given) | -2.58 | -10.2
6 | COc1ccc(CNCC2CCN(CC(C)O)CC2)c2ccccc12 (stereo not given) | -5.41 | -33.8
7 | Cc1nc(CNCc2c(C)nn(C)c2N2CCOCC2)cs1 | -5.61 | 23.3
8 | Cc1noc(C)c1CNC(=O)N1CCC(C(O)c2ccccc2)CC1 (stereo not given) | -2.1 | -19.9
9 | COc1ccccc1CC(=O)NCc1c(C)nc2cc(=O)[nH]n2c1C | -0.878 | 13.6
10 | Cc1cnn(C2CCCN(C(=O)c3cn4cccnc4n3)C2)c1 (stereo not given) | -0.409 | 8.96
11 | CC(NC(N)=O)C(=O)N1CCCN(Cc2nccn2C(C)C)CC1 (stereo not given) | 0.509 | 8.58
12 | CCn1cc(CNC2CC(=O)N(CCc3cccc(Cl)c3)C2)cn1 (stereo not given) | -2.05 | -2.75
13 | COc1ccc(C2=CCN(C(=O)CN(C)CC(N)=O)CC2)cc1 | -2.46 | -18.1
14 | O=C(Cn1ccc2ccc(Br)cc21)NCc1ccc(C(=O)O)cc1 | 14.7 | -5.49
15 | O=C(CCc1nccs1)N1CCN(c2ccccc2F)CC1 | -6.57 | -11.9
16 | O=C(NCc1ccccn1)NC1CCOc2ccccc21 (stereo not given) | -6.21 | -20.3
17 | O=C1CC2(CCN(Cc3ccoc3)C2)CN1c1ccc2c(c1)OCO2 (stereo not given) | 5.29 | -93.1
18 | CCn1ccnc1CN1CCCN(C(=O)c2cccn2C)CC1 | -3.17 | 5.64
19 | O=C(NC1CCC1)[C@@H]1CCO[C@@H]2CCN(CCc3ccccc3)C[C@H]21 | -2.94 | -26.8
20 | O=C(c1cnc(-c2ccco2)s1)N1CCCC1Cn1cccn1 (stereo not given) | -5.14 | -4.37
21 | Cc1nsc(NC(=O)N2CCC(C(C)(C)O)CC2)n1 | 0.0141 | -27.4
22 | CC(C)Cc1ccc(S(=O)(=O)Nc2ccc(=O)n(C)c2)cc1 | 30.2 | -23.8
23 | O=C(NCCc1c[nH]cn1)c1ccc2c(c1)C(=O)N(C1CC1)C2=O | -1.45 | -47.1
24 | Cn1cc(Cl)cc1C(=O)N1CCN(Cc2ccsc2)CC1 | -1.54 | 15.6
25 | CCCn1ncc2c(C(=O)Nc3n[nH]c(SC)n3)cc(C3CC3)nc21 | -6.49 | -0.011

Row | SMILES | Percent Effect [1] [%] | Percent Effect [2] [%]
26 | O=C(CCCc1cn[nH]c1)N1C[C@@H](CN2CCOCC2)[C@@H](CO)C1 | 4.17 | -29.7
27 | Cn1c2c(ccc1=O)CC(NS(C)(=O)=O)CC2 (stereo not given) | -0.956 | -18
28 | O=C(Cn1nc(-c2ccc(F)cc2)oc1=O)Nc1ccccc1 | -1.5 | -19.2
29 | CCC(CC)C(CNC(=O)Nc1ccc(C)cc1)N1CCOCC1 (stereo not given) | -1.91 | -3.64
30 | Cc1nccn1C1CCCN(C(=O)c2ccc3c(c2)COC3)C1 (stereo not given) | -1.72 | -16.7
31 | COc1cccc(CN2CCCC(Nc3cccc(F)c3)C2)c1O (stereo not given) | -1.31 | 11.2
32 | O=C(c1cccnc1N1CCOCC1)N1CCCC(n2ccnc2)C1 (stereo not given) | -4.5 | 31.6
33 | Cc1cc2nc(SCC(=O)N3CCCC3)n(C(C)C)c(=O)c2[nH]1 | 0.509 | -18
34 | COc1ccc(C[C@H]2CN(C(=O)CN(C)C)CC[C@H]2OC)cc1 | 0.341 | -5.78
35 | Cc1cnn(CC2CCCN2Cc2cc(=O)n3ccccc3n2)c1 (stereo not given) | 2.04 | 2.37
36 | O=C(NCC(F)(F)F)C1CSCN1S(=O)(=O)c1ccc(F)cc1 (stereo not given) | -3.86 | -29.9
37 | CS(=O)(=O)N1CCC(Oc2ccc(C(=O)N3CCSCC3)cc2Cl)CC1 | 1.75 | 11.9
38 | O=C(NCc1ccccn1)N(Cc1ccc(F)cc1F)C1CC1 | -1.6 | 10.3
39 | O=C(COc1coc(CN2CCCC2)cc1=O)NCc1ccccc1Cl | -2.03 | -62.7
40 | Cc1cc(CN2CCCC2c2noc(C)n2)no1 (stereo not given) | -5.01 | -5.29
41 | Cc1ccc2c(c1)c(CNC(=O)C1CC(=O)N(C3CCCC3)C1)nn2C (stereo not given) | 4.05 | -18
42 | CNS(=O)(=O)c1cccc(CNC(=O)c2c(C)nn(C)c2C)c1 | -4.44 | 8.19
43 | COCCC(=O)N1CC[C@@H](N(C)C)[C@@H]1Cc1ccccc1 | -3.16 | 2.6
44 | COc1ncc(C2(O)CCN(Cc3c(F)cccc3F)CC2)c(OC)n1 | 2.49 | 71.8
45 | O=C(CCNCC(F)(F)F)N1CCC(Nc2cccnn2)CC1 | 2.25 | -14.2
46 | O=C(CSc1ccccn1)N1C[C@H]2CC[C@@H]1CN(Cc1cscn1)C2 | -1.93 | -6.72
47 | Cc1cnc(N2CC3(CCN(C(=O)c4ccoc4)C3)C2)nc1 | 0.713 | -36.5
48 | Cc1nc(CCC(=O)NC2CCC2)cc(C2CCNCC2)n1 | 1.96 | -6.49
49 | COCCN1CCCC(O)(CN2CCN(c3ncccc3C)CC2)C1=O (stereo not given) | 5.57 | -7.55
50 | CCN1CCOC(CNCc2ccccc2OCC(=O)N(C)C)C1 (stereo not given) | -4.95 | 21.6

Row | SMILES | Percent Effect [1] [%] | Percent Effect [2] [%]
51 | Cc1noc(C)c1CN(C)C(=O)NC1CCN(C2CC2)CC1 | -2.46 | -7.45
52 | Cc1cc(N2CCCN(C(=O)Cc3csc(C)n3)CC2)ccn1 | 0.502 | 3.59
53 | Cc1noc(C)c1CN1CC[C@H]2OCC[C@@H](C(=O)NCC3CC3)[C@@H]2C1 | -1.49 | -13.8
54 | Cn1cc(-c2cnc(N3CCOCC3)nc2)cc1C(=O)O | -4.12 | 9.97
55 | CC(NC(=O)CCn1cncn1)c1nnc2n1CCCCC2 (stereo not given) | -0.486 | -13.7
56 | CN(C)C[C@H]1OC[C@@H]2CCN(C(=O)c3ccco3)C[C@@H]21 | -2.13 | -9.03
57 | O=C(C1CCCCC1)N1CCC2(CCCN2CC2CC2)CC1 | 2.39 | -6.44
58 | Cc1nc(C)n(CC2CCCCN2CCS(C)(=O)=O)n1 (stereo not given) | -3.09 | -15.8
59 | OC1CCCN(Cc2c(-c3ccco3)[nH]c3ncccc23)C1 (stereo not given) | -0.134 | 6.33
60 | CC(C)C(=O)NCCNc1nccc(-c2cc(C(=O)O)ccn2)n1 | 0.977 | -4.31
61 | CC(C)C(=O)NCC(=O)N(C)C1CCCN(C2Cc3ccccc3C2)C1 (stereo not given) | 1.1 | 0.34
62 | CN(C)C(=O)NC1COC2(CCN(Cc3nccn3C)CC2)C1 (stereo not given) | 2.7 | -6.31
63 | CCn1c(C)cc(C(=O)N2CCCC(n3nc(C)nc3C)C2)c1C (stereo not given) | -4.26 | 16
64 | COc1cccc(CNC(=O)CN2CCCCC2Cn2cccn2)c1 (stereo not given) | 0.922 | 20.3
65 | Cc1ccc2c(c1)OCCCC2NCc1nnc2n1CCCCC2 (stereo not given) | -4.58 | 3.72
66 | O=C(Nc1cc(C(F)(F)F)c[nH]c1=O)c1ccco1 | -2.75 | 5.24
67 | CC(C)Oc1cccc(C(O)CNC(=O)CCc2ccncc2)c1 (stereo not given) | -1.28 | -21.1
68 | CSCc1cccc(S(=O)(=O)N2CCSCC2)c1 | 0.639 | 0.0259
69 | CCOc1ccc(C2CC(=O)Nc3c2c(=O)nc2sccn32)cc1 (stereo not given) | 0.813 | -16.9
70 | CC(=O)N1CCCn2nc(CNS(=O)(=O)N3CCCCCC3)cc2C1 | -7.71 | -4.22
71 | CN(C)c1cc(CNC(=O)c2cn(-c3ccc(F)cc3)nn2)ccn1 | 1.09 | 6.86
72 | Cc1cc(CN(C)C(=O)NC(C)c2nncn2C)no1 (stereo not given) | -3.43 | 6.65
73 | N#CC1(C(=O)N2CCN(c3nccs3)CC2)CCCCC1 | -2.57 | 33.3
74 | Cc1cc2n(n1)CC(CNCc1ccnc(-n3ccnc3C)c1)CN2 (stereo not given) | -2.39 | -3.5
75 | COc1cccc(C2CCCN2Cc2nc3c(cnn3C)c(=O)[nH]2)c1 (stereo not given) | -4.03 | -6.96

Row | SMILES | Percent Effect [1] [%] | Percent Effect [2] [%]
76 | O=C(CN1CCC(c2cccc(F)c2)C1)NCC(F)(F)F (stereo not given) | -6.79 | 2.95
77 | COc1cccc(OCCNCc2c(C)nn(C)c2N(C)C)c1 | -1.97 | 19.6
78 | Cc1nccn1C1CCCN(C(=O)c2ccc3c(c2)nnn3C)C1 (stereo not given) | -1.94 | 16.2
79 | Cc1ccccc1CN(C)Cc1nc2c(cnn2C)c(=O)[nH]1 | 0.633 | -4.87
80 | COC(=O)C(C)(C)NC(=O)C1CC(=O)N(C2CCCC2)C1 (stereo not given) | 0.137 | -3.28
81 | Cc1nc(CNCC2CN(C)CCO2)cs1 (stereo not given) | -3.4 | -38.1
82 | Cc1ccc(-n2nnc(C(=O)NS(C)(=O)=O)c2C2CC2)cc1 | 0.379 | -7.97
83 | O=C(CCn1cccn1)N1CCN(CC(F)F)CC1 | 2.16 | 15.4
84 | Cc1cnn(CC(C)NCc2nc(-c3ccco3)no2)c1 (stereo not given) | -4.9 | 2.91
85 | COc1ncc(C2(O)CCN(Cc3ccccc3O)CC2)c(OC)n1 | -1.78 | -22.9
86 | CN(C)S(=O)(=O)c1ccc(CN2CCCC2c2ccc[nH]2)o1 (stereo not given) | -3.62 | 8.06
87 | OCc1ccc(Cl)c(NCc2cccnc2)c1 | 1.83 | -19.3
88 | COc1cccc(CN2CCCCCC2c2cccc(C)c2)c1O (stereo not given) | -0.481 | -68.7
89 | COc1c(C2CCCN2C(=O)c2ccc3cc[nH]c3c2)c(C)nn1C (stereo not given) | -1.15 | 3.54
90 | CC(=O)N1CCOCC2(CN(Cc3ccc(C)o3)CCO2)C1 (stereo not given) | 1.57 | -4.76
91 | CC(=O)N1CCN(C(=O)NCc2csc(Br)c2)CC1 | 0.204 | 5.42
92 | CN(C)CCNC(=O)c1cc(-c2cnc(N3CCCC3)nc2)cn1C | -0.309 | -17.7
93 | Cc1cc(NC(=O)CN(C)C2CCCN(c3cccnn3)C2)n(C)n1 (stereo not given) | 5.7 | 30.1
94 | COc1ccc(C2CCCN2S(=O)(=O)N(C)CC(C)C)cc1 (stereo not given) | 1.67 | -7.35
95 | CCCNC(=O)c1cc2c([nH]c1=O)CC(c1cccs1)CC2=O (stereo not given) | -5.46 | -20.3
96 | Cc1noc(C2CCN(Cc3cc(=O)n(C)c(=O)n3C)CC2)n1 | -4.37 | -1.09
97 | Cc1noc(C)c1CN(C)C(=O)NC1CCN(c2ncccn2)CC1 | 0.9 | 9.61
98 | O=C(c1ccc(F)c(Cl)c1)N1C[C@@H]2CC[C@H](C1)N(Cc1ccccc1)C2 | 4.06 | -25.3
99 | O=C(c1ccc(=O)[nH]n1)N1CC(c2nc(Cc3ccccc3)no2)C1 | -0.546 | -7.29
100 | COc1nn(C)cc1C(=O)N1CCC(c2nnc(C3CC3)o2)CC1 | -1.47 | -8.92
